# About 79,000 compounds went through this panel and 15% of them were active in at least one assay; those are over-represented in the sample as a whole. Values without a mark were called inactive. Activity calls are given as the source filed them. Cut-off read from the data, not from the text of the source: active = growth inhibition above about 70%; inactive = the rest. Where a SMILES comes first, the peptide text is derived from it. [ ]: non-standard residue; d: D form. The star is where a group is joined. ONb = O=[N+]([O-])c1ccc(CO*)cc1; Hpg = N[CH](C(=O)O)c1ccc(O)cc1; Boc = CC(C)(C)OC(=O)*
# Assays:
# [1] = NCI Yeast Anticancer Drug Screen. Data for the rad50 strain (AID 155);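 note: 0% = growth of vehicle-only cultures of the same strain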; details: S. cerevisiae rad50 strain growth inhibition; at 50.0 µM; hits give high values
# Method in brief: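 DNA repair mutant yeast, compound exposure, growth read-out; inhibition is taken relative to vehicle.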
# [2] = NCI Yeast Anticancer Drug Screen. Data for the mec2-1 strain (AID 157); details: S. cerevisiae mec2-1 strain, at 50.0 µM, hits give high values
# Method in brief: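 Compounds were applied to mec2-1 yeast cells. Their growth was then compared with that of vehicle-treated cultures to give growth inhibition.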
# [3] = NCI Yeast Anticancer Drug Screen. Data for the sgs1 mgt1 strain (AID 161);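 note: 0% = growth of cultures given vehicle only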; details: S. cerevisiae sgs1 mgt1 strain, at 50.0 µM, hits give high values
# Method in brief: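 Percent growth inhibition was derived by comparing compound-exposed mutant yeast with vehicle-exposed cultures. The strain carries alterations in DNA damage repair.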
# [4] = NCI Yeast Anticancer Drug Screen. Data for the cln2 rad14 strain (AID 165);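 note: 0% = growth equal to vehicle treated cultures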; details: S. cerevisiae cln2 rad14 strain, at 50.0 µM, hits give high values
# Method in brief: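 Strain: cln2 rad14 yeast, altered in cell cycle control and DNA damage repair. Read-out: growth inhibition vs vehicle.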
# [5] = NCI Yeast Anticancer Drug Screen. Data for the bub3 strain (AID 167); details: S. cerevisiae bub3 mutant strain, at 50.0 µM, hits give high values
# Method in brief: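 In this screen, a yeast mutant lacking normal mitotic checkpoint function is challenged with compound. Relative growth versus vehicle gives the inhibition value.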
# [6] = NCI Yeast Anticancer Drug Screen. Data for the mlh1 rad18 strain (AID 175); details: S. cerevisiae mlh1 rad18 strain growth inhibition; at 50.0 µM; hits give high values
# Method in brief: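 A repair-deficient yeast strain is exposed to test compound, and growth is scored relative to vehicle-treated controls.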
Structure (SMILES),growth inhibition [1],growth inhibition [2],growth inhibition [3],growth inhibition [4],growth inhibition [5],growth inhibition [6]
Nc1nc(Cl)cc(Nc2cc(Cl)cc(Cl)c2)n1,83.2% (active),53.6%,79.7% (active),63.7%,59.6%,82.3% (active)
O=C(O)c1ccccc1C(=O)Cc1ccccc1,-14.7%,-19%,-6.7%,-16%,-29.6%,-9.6%
O=[N+]([O-])c1cccc(/C=C/C=C/c2ccc(Cl)c(Cl)c2)c1,7.65%,9.3%,30.3%,3.65%,28.2%,4.1%
COc1c(C)c(OCC=C(C)C)cc(CO)c1CO,11.8%,-3.2%,-13.9%,-8.15%,-0.95%,-84.5%
CC(C)CC(NC(=O)OC(C)(C)C)C(=O)NC(CCC(=O)OCc1ccc([N+](=O)[O-])cc1)C(=O)OCc1ccc([N+](=O)[O-])cc1 (stereo not drawn) (Boc-Leu-Glu(ONb)-ONb; configuration not given here),-9.3%,-25.5%,-4.5%,4%,-10.1%,8.35%
Cc1ccc(-n2cc(/C(N)=N/O)c3ccccc3c2=O)cc1,-29.8%,-32.4%,-32.8%,-28.6%,-22.8%,-32.5%
Cc1cccc(N=C2NC(=O)C(CC(=O)Nc3ccccc3Cl)S2)c1 (stereo unspecified),-16.8%,-35.8%,12.8%,7.45%,0.95%,-1.55%
C/C(CC/C(C)=N/O)=N\O,6.4%,4.25%,-0.55%,-9.45%,11.6%,9.7%
Cc1ccccc1C(=O)OC1CCCC1,13.1%,-1.45%,2.95%,-19.4%,8.1%,0.5%
COC(=O)NN=C1C(C)(C)C(=NNC(=O)OC)C1(C)C,2.25%,-15.5%,-8.6%,27.1%,-17.6%,-5.4%
Nc1nc(CCC(=O)Nc2cccc(C(F)(F)F)c2)cc(-c2ccc3ccccc3c2)n1,-8.3%,-23.5%,-77.7%,-10.2%,-5.5%,-31.6%
CC(=O)N(C(C)=O)c1cc2c3c(c1)CCCN3CCC2,2.2%,-40.8%,-22.1%,-36.8%,-16.1%,-1.6%
Cc1ccc(F)c(N)c1,26.8%,-17.2%,24.1%,5.8%,5.75%,27.9%
COc1ccc(C2SCC(=O)N2NC(=O)c2ccc(NC(C)=O)cc2)cc1 (stereo unspecified),-50%,-49.5%,-62.5%,-8.9%,-21.7%,-61.5%
CCCCCCCCCCCC[N+]12CC[N+](C)(CC1)CC2,16.2%,-24.4%,-10.7%,-49%,-27.6%,-15.6%
CC(=O)Nc1ccccc1C(C)=O,5.45%,-7.25%,-10.2%,10%,-8.05%,4.85%
Oc1ccc2cc(O)ccc2c1,-5.45%,-25.6%,-1.7%,-7.8%,-20.4%,-5.85%
CCOC(=O)C(=N\Nc1ccccc1Br)/C(C)=N\NC(N)=S,50%,19.6%,56.9%,14.7%,9.3%,33%
Cc1cc(O)c(C(c2ccc3c(c2)OCO3)c2c(O)cc(C)[nH]c2=O)c(=O)[nH]1,31.1%,17.2%,-4.35%,-1.1%,0%,-34%
CCc1nc(N)nc(N)c1-c1ccc(NCCN)c(N)c1,3.4%,6.35%,5.15%,-6.05%,12.2%,8.5%
O=C1C(=O)N(C23CC4CC(CC(C4)C2)C3)C(=S)N1c1ccccc1,-9.7%,-20.6%,-44.2%,-26%,-24.7%,-27.2%

Structure (SMILES),growth inhibition [1],growth inhibition [2],growth inhibition [3],growth inhibition [4],growth inhibition [5],growth inhibition [6]
COC(=O)C1C(=O)C2CCC1C(=O)C2C(=O)OC (stereo unspecified),1.95%,-2.8%,16.4%,4.1%,9.75%,22.7%
C=CCN(CC=C)CCNc1cc(C)nc(/N=C(\N)Nc2ccc(Cl)c(Cl)c2)n1,94.7% (active),94.2% (active),96.8% (active),87% (active),94.7% (active),97.9% (active)
CC/C=N/Nc1cn[nH]c(=O)c1Cl,-1.3%,0.1%,9.85%,4.85%,-7.75%,-14.9%
Cc1ccc2oc(=O)cc(CC(=O)O)c2c1,-6%,-8.3%,-10.4%,12.1%,-10.7%,-7.9%
CCCC(=O)Oc1ccc(Br)cc1,6.6%,-22.4%,-5.25%,12.8%,-17.9%,20.9%
Cc1cccc(-n2c(N)cc(=O)[nH]c2=S)n1,-11.5%,-2.2%,-7.8%,-38.4%,-10.1%,-4.15%
CCOC(=O)c1c[nH]c2ccc(-c3ccccc3)cc2c1=O,4.65%,39.8%,4.6%,20.4%,40.7%,24.9%
CN(C)c1ccc(N2C(=S)SC(=Nc3ccccc3)C2=Nc2ccccc2)cc1,-6%,-13.6%,-10.8%,7.05%,-1.5%,3.45%
O=C(Cn1cc(I)c(C(=O)NCC(O)CO)n1)NCC(O)CO (stereo unspecified),-2.2%,-8.7%,-8.4%,26.9%,-5.9%,-9.25%
CCOC(=O)Nc1ccc(NC(C)=O)cc1,2.45%,0.65%,1.3%,-62.7%,-23.8%,-22.6%
CC(C)CC(N)C(=O)NC(C(=O)O)c1ccc(O)cc1 (stereo unspecified) (H-Leu-[Hpg]-OH; configuration not given here),-5.3%,-10.1%,3.4%,-20.4%,2.7%,15.8%
CCC(C#N)(c1ccccc1)N(CCc1ccccc1)C(=O)c1ccccc1 (stereo unspecified),-5.8%,-0.5%,-12.9%,-20.9%,-13.2%,-22.1%
CC(=O)Nc1ccc(S(=O)(=O)Nc2cc(Cl)cc(Cl)c2)cc1,15.7%,-10.2%,-0.05%,8.75%,2.1%,-7.1%
CN(c1ccccc1)c1nc(Cl)c(Cl)c(Cl)n1,-0.2%,-11.5%,6.55%,-39.9%,2.45%,-3.5%
Cc1ccc(N(C)c2cc(=O)n(C)c(=O)[nH]2)cc1C,14.4%,16.2%,10.3%,28.3%,12.4%,14.4%
O=C(/C=C\c1ccc(Cl)cc1)c1ccccc1,-23.1%,-34.5%,15.3%,-6.4%,12.7%,2.05%
C(=C(c1ccccc1)c1ccccc1)N1CCOCC1,-2.3%,-5.5%,4.7%,-52%,-20.1%,1.2%
CC(C)=NNS(=O)(=O)c1ccc(C)cc1,-7.7%,14.6%,2.65%,7.2%,-14.2%,-7.55%
COC(=O)C(/C(=N\O)C(=O)Nc1cccc(Cl)c1C)c1cnc2ccccc2n1 (stereo unspecified),14.5%,-11.1%,8.75%,23.5%,-0.2%,12.5%
O=C(O)/C=C\C(Cl)(Cl)Cl,-6.35%,-6.6%,-6.7%,4.15%,-41%,-13.4%

# From PubChem BioAssay (NCI)
